According to PubChem BioAssay (Tox21):
Records with an inconclusive call do not appear. Activity calls are given as the source filed them. Unless noted, calls come from the whole dose curve; as a rule, active = well fitted cell-killing curve with a large enough effect in the repeat runs; inconclusive = weak or mixed curves, or effect the other way; inactive = no such curve, though single readings can be large or run the other way.
% is set by controls: 0 for no effect and ±100 for the full control effect.

Assay: qHTS assay for small molecule activators of the heat shock response signaling pathway - cell viability counter screen (AID 743209); note: nearly all actives have a fitted effect of over 50% in size
Settings: HSE-bla HeLa viability, CellTiter-Glo luminescence, 5 h; series mostly up to 62.6 µM
Method in brief: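 Cytotoxicity counter screen run in the same wells as the heat-shock bla reporter assay: HeLa HSE-bla cells, 5 h compound exposure at 37 C, viability read by CellTiter-Glo luminescence.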
In the case of `CC1=CC(C)C(C=O)C(C)C1` (stereo not drawn), the outcome was “inactive”. With `Cc1cc(C)c(NC(=O)CN(CC(=O)O)CC(=O)O)c(C)c1Br` the outcome was “inactive”. For `OC/C=C/c1ccccc1`, the outcome was “inactive”. In the case of `C#CC(O)C(CC)CCCC` (stereo not drawn), the outcome was “inactive”. With `C=C(C)C(=O)OCCCCCCCCCCCCCCCCCC` the outcome was “inactive”. In the case of `C=CCOc1nc(OCC=C)nc(OCC=C)n1`, the outcome was “inactive”. In the case of `CCCCCN(CCCCC)C(=O)C(CCC(=O)O)NC(=O)c1ccc(Cl)c(Cl)c1` (stereo not drawn), the outcome was “inactive”. In the case of `OCCCCCCO`, the outcome was “inactive”. In the case of `NS(=O)(=O)c1cc2c(cc1C(F)(F)F)NC(Cc1ccccc1)NS2(=O)=O` (stereo not drawn), the outcome was “inactive”. For `CCO[Si](CCCN=C=O)(OCC)OCC`, the outcome was “inactive”. With `CC(C=O)Cc1ccc(C(C)C)cc1` (stereo not drawn) the outcome was “inactive”. In the case of `CC1=CC(=O)CCC1`, the outcome was “inactive”. For `O=C(O)/C=C/c1ccc(/C=C/C(=O)O)cc1`, the outcome was “inactive”. With `CCCOCC(C)OCC(C)O` (stereo not drawn) the outcome was “inactive”. In the case of `OC[C@H]1O[C@@H]2O[C@H]3[C@H](O)[C@@H](O)[C@@H](O[C@H]4[C@H](O)[C@@H](O)[C@@H](O[C@H]5[C@H](O)[C@@H](O)[C@@H](O[C@H]6[C@H](O)[C@@H](O)[C@@H](O[C@H]7[C@H](O)[C@@H](O)[C@@H](O[C@H]8[C@H](O)[C@@H](O)[C@@H](O[C@H]9[C@H](O)[C@@H](O)[C@@H](O[C@H]1[C@H](O)[C@H]2O)O[C@@H]9CO)O[C@@H]8CO)O[C@@H]7CO)O[C@@H]6CO)O[C@@H]5CO)O[C@@H]4CO)O[C@@H]3CO`, the outcome was “inactive”. In the case of `OCc1ccccn1`, the outcome was “inactive”. In the case of `NC(=O)CCCCC1CCSS1` (stereo not drawn), the outcome was “inactive”. For `CSc1ccc(C=O)cc1`, the outcome was “inactive”. With `CCCc1ccccc1O` the outcome was “inactive”. In the case of `CCOC(=O)Cn1c(=O)sc2cccc(Cl)c21`, the outcome was “inactive”. With `COC(=O)CCCC(=O)O` the outcome was “inactive”. With `C/C=C1\C(=O)C[C@H]2[C@@H]3CCC4=CC(=O)CC[C@]4(C)[C@H]3CC[C@]12C` the outcome was “inactive”. With `FC(F)(F)C(F)(F)C(F)(F)C(F)(F)C(F)(F)C(F)(F)C(F)(F)C(F)(F)C(F)(F)C(F)(F)F` the activity change, negative = cytotoxicity was 3.17% [at 5.95 µM] (inactive). In the case of `C=CC(=O)OCCCCCC`, the outcome was “inactive”. With `COc1cc(CCC(C)=O)ccc1O` the outcome was “inactive”. For `CCn1cc(C(=O)O)c(=O)c2cc(F)c(N3CCN(C)CC3)cc21`, the outcome was “inactive”. For `O=S(=O)(O)c1ccccc1O`, the outcome was “inactive”. With `C#CC(O)CCCCC` (stereo not drawn) the outcome was “inactive”. For `Cc1c(C)n(CCN(C)C)c2ccc(C(=O)OCCN(C)C)cc12`, the outcome was “inactive”. For `C=CC(=O)N1CCOCC1`, the outcome was “inactive”. In the case of `OCC(O)[C@@H](O)[C@H](O)[C@H](O)CO[C@H]1O[C@H](CO)[C@@H](O)[C@H](O)[C@H]1O` (stereo partly drawn), the outcome was “inactive”. In the case of `CCCCCCCCC=O`, the outcome was “inactive”. In the case of `CC(CCO)CCCC(C)(C)O` (stereo not drawn), the outcome was “inactive”. In the case of `C[C@H]1O[C@@H](n2cc(F)c(=O)[nH]c2=O)[C@H](O)[C@@H]1O`, the outcome was “inactive”. With `CCCCCCCCCCC1CO1` (stereo not drawn) the outcome was “inactive”. In the case of `N[C@@H](CS)C(=O)O`, the outcome was “inactive”. In the case of `C=C(C)C(=O)NCCC[N+](C)(C)C`, the outcome was “inactive”.

Assay: qHTS assay for small molecule activators of the heat shock response signaling pathway (AID 743210; active = well fitted activation curve with a large enough effect in the signal ratio in the repeat runs, with a control signal flat, not every such curve was filed as active; the % refers to the signal ratio;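 note: HeLa cells with beta-lactamase reporter driven by heat shock elements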)
Settings: HeLa HSE-bla reporter, beta-lactamase ratio, 5 h; series mostly up to 62.6 µM
Method in brief: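 Beta-lactamase reporter read-out: FRET substrate fluorescence after 2.5 h at RT, following 5 h compound treatment at 37 C of HeLa cells carrying HSE-driven bla reporter; quantitative HTS format.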
For `CC1=CC(C)C(C=O)C(C)C1` (stereo not drawn), the outcome was “inactive”. With `Cc1cc(C)c(NC(=O)CN(CC(=O)O)CC(=O)O)c(C)c1Br` the outcome was “inactive”. With `OC/C=C/c1ccccc1` the outcome was “inactive”. In the case of `C#CC(O)C(CC)CCCC` (stereo not drawn), the outcome was “inactive”. For `C=C(C)C(=O)OCCCCCCCCCCCCCCCCCC`, the outcome was “inactive”. With `C=CCOc1nc(OCC=C)nc(OCC=C)n1` the outcome was “inactive”. With `OCCCCCCO` the outcome was “inactive”. For `NS(=O)(=O)c1cc2c(cc1C(F)(F)F)NC(Cc1ccccc1)NS2(=O)=O` (stereo not drawn), the outcome was “inactive”. For `CCO[Si](CCCN=C=O)(OCC)OCC`, the outcome was “inactive”. In the case of `CC(C=O)Cc1ccc(C(C)C)cc1` (stereo not drawn), the outcome was “inactive”. For `CC1=CC(=O)CCC1`, the outcome was “inactive”. In the case of `O=C(O)/C=C/c1ccc(/C=C/C(=O)O)cc1`, the outcome was “inactive”. With `CCCOCC(C)OCC(C)O` (stereo not drawn) the outcome was “inactive”. With `OC[C@H]1O[C@@H]2O[C@H]3[C@H](O)[C@@H](O)[C@@H](O[C@H]4[C@H](O)[C@@H](O)[C@@H](O[C@H]5[C@H](O)[C@@H](O)[C@@H](O[C@H]6[C@H](O)[C@@H](O)[C@@H](O[C@H]7[C@H](O)[C@@H](O)[C@@H](O[C@H]8[C@H](O)[C@@H](O)[C@@H](O[C@H]9[C@H](O)[C@@H](O)[C@@H](O[C@H]1[C@H](O)[C@H]2O)O[C@@H]9CO)O[C@@H]8CO)O[C@@H]7CO)O[C@@H]6CO)O[C@@H]5CO)O[C@@H]4CO)O[C@@H]3CO` the outcome was “inactive”. In the case of `OCc1ccccn1`, the outcome was “inactive”. For `NC(=O)CCCCC1CCSS1` (stereo not drawn), the outcome was “inactive”. With `CSc1ccc(C=O)cc1` the outcome was “inactive”. With `CCCC(=O)O[C@]1(C(=O)CCl)[C@@H](C)C[C@H]2[C@@H]3CCC4=CC(=O)C=C[C@]4(C)[C@@]3(F)C(=O)C[C@@]21C` the outcome was “inactive”. For `CCOC(=O)Cn1c(=O)sc2cccc(Cl)c21`, the outcome was “inactive”. In the case of `COC(=O)CCCC(=O)O`, the outcome was “inactive”. In the case of `C/C=C1\C(=O)C[C@H]2[C@@H]3CCC4=CC(=O)CC[C@]4(C)[C@H]3CC[C@]12C`, the outcome was “inactive”. In the case of `FC(F)(F)C(F)(F)C(F)(F)C(F)(F)C(F)(F)C(F)(F)C(F)(F)C(F)(F)C(F)(F)C(F)(F)F`, the activation was 2.05% [at 5.95 µM] (inactive). With `C=CC(=O)OCCCCCC` the outcome was “inactive”. In the case of `COc1cc(CCC(C)=O)ccc1O`, the outcome was “inactive”. With `CCn1cc(C(=O)O)c(=O)c2cc(F)c(N3CCN(C)CC3)cc21` the outcome was “inactive”. For `O=S(=O)(O)c1ccccc1O`, the outcome was “inactive”. For `C#CC(O)CCCCC` (stereo not drawn), the outcome was “inactive”. For `Cc1c(C)n(CCN(C)C)c2ccc(C(=O)OCCN(C)C)cc12`, the outcome was “inactive”. With `C=CC(=O)N1CCOCC1` the outcome was “inactive”. In the case of `OCC(O)[C@@H](O)[C@H](O)[C@H](O)CO[C@H]1O[C@H](CO)[C@@H](O)[C@H](O)[C@H]1O` (stereo partly drawn), the outcome was “inactive”. With `CCCCCCCCC=O` the outcome was “inactive”. For `CC(CCO)CCCC(C)(C)O` (stereo not drawn), the outcome was “inactive”. With `C[C@H]1O[C@@H](n2cc(F)c(=O)[nH]c2=O)[C@H](O)[C@@H]1O` the outcome was “inactive”. In the case of `CCCCCCCCCCC1CO1` (stereo not drawn), the outcome was “inactive”. With `N[C@@H](CS)C(=O)O` the outcome was “inactive”. With `C=C(C)C(=O)NCCC[N+](C)(C)C` the outcome was “inactive”.
